Measurements from PubChem BioAssay (NCI).
Values joined by “and” are separate entries in the source; they are usually repeats but may differ in a detail not shown here. Equal values may be shown once. The panel holds about 83,000 compounds, 20% with a hit somewhere; the sample as a whole holds those more often.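 Cell lines were cultured in 96-well plates, exposed to a single compound concentration, and assessed for percent growth 48 hours later.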 Active and inactive are the calls of the source. How the source made its calls: active means growth percent below 10; inactive means the rest.

Experiments:
Test in all cases: NCI-60 one-dose screen, 48 h (100 = growth as untreated, 0 = no growth, -100 = all killed)
[1] = tested on: NCI-H23 lung
[2] = tested on: NCI-H226 lung
[3] = tested on: NCI-H322M lung
[4] = tested on: HOP-62 NSCLC
[5] = tested on: NCI-H460 lung
[6] = tested on: HOP-92 NSCLC
[7] = tested on: NCI-H522 lung
[8] = tested on: A549/ATCC NSCLC
[9] = tested on: 786-0 renal
[10] = tested on: COLO 205 colon

Measured: growth

CN1C(=O)C(O)(CC(=O)c2cc3ccccc3oc2=O)c2ccccc21 (stereo not given)
inactive: [1]; 10 µM unless noted 93.3% | [2]; 10 µM unless noted 81% | [3]; 10 µM unless noted 103% | [4]; 10 µM unless noted 97% | [5]; 10 µM unless noted 114% | [6]; 10 µM unless noted 110% | [7]; 10 µM unless noted 92.7% | [8]; 10 µM unless noted 111% | [9]; 10 µM unless noted 105% | [10]; 10 µM unless noted 114%

O=C(Cn1c(-c2ccccc2)nc2ccccc21)N=Nc1c(O)[nH]c2ccc(Br)cc12
inactive: [7]; 10 µM unless noted 29.5%
active: [1]; 10 µM unless noted 3.3% | [2]; 10 µM unless noted -59.9% | [3]; 10 µM unless noted -6.14% | [4]; 10 µM unless noted -68.1% | [5]; 10 µM unless noted -29.9% | [6]; 10 µM unless noted -60.6% | [8]; 10 µM unless noted 8.52% | [9]; 10 µM unless noted -56.2% | [10]; 10 µM unless noted -66.9%

CC/C(=C(\c1ccc(O)cc1)c1ccc(OCCN(C)C(=O)CCOCCNC(=O)c2ccc3c(c2)CN([C@@H]2CCC(=O)NC2=O)C3=O)cc1)c1ccccc1
inactive: [1]; 1 µM 105% | [1]; 10 µM 97.2% | [2]; 1 µM 87.2% | [2]; 10 µM 66.3% | [3]; 1 µM 101% | [3]; 10 µM 88.1% | [4]; 1 µM 95.1% | [4]; 10 µM 94.4% | [5]; 1 µM 115% | [5]; 10 µM 114% | [6]; 1 µM 37.9% | [6]; 10 µM 43.7% | [7]; 1 µM 92.6% | [7]; 10 µM 95.3% | [8]; 1 µM 85% | [8]; 10 µM 82.2% | [9]; 1 µM 96.6% | [9]; 10 µM 93.4% | [10]; 1 µM 95.4% | [10]; 10 µM 94.5%

CC/C(=C(\c1ccc(O)cc1)c1ccc(OCCN(C)C(=O)COCCNC(=O)Cc2ccc3c(c2)CN([C@@H]2CCC(=O)NC2=O)C3=O)cc1)c1ccccc1
inactive: [1]; 1 µM 102% | [1]; 10 µM 86.6% | [2]; 1 µM 77.4% | [3]; 1 µM 77.5% | [3]; 10 µM 37.9% | [4]; 1 µM 72% | [4]; 10 µM 16.2% | [5]; 1 µM 124% | [5]; 10 µM 106% | [7]; 1 µM 92.2% | [7]; 10 µM 95.3% | [8]; 1 µM 95.7% | [8]; 10 µM 75.2% | [9]; 1 µM 94% | [9]; 10 µM 90.6% | [10]; 1 µM 72.2% | [10]; 10 µM 33.8%
active: [2]; 10 µM 6.46% | [6]; 1 µM 8.46% | [6]; 10 µM -0.223%

Cc1ccc(N=Nc2c(N)nn3c(-c4cc5cc(Br)ccc5oc4=O)ccnc23)cc1
active: [2]; 10 µM unless noted -26.3%
inactive: [1]; 10 µM unless noted 21.7% | [3]; 10 µM unless noted 83.6% | [4]; 10 µM unless noted 47.7% | [5]; 10 µM unless noted 34.9% | [6]; 10 µM unless noted 73.6% | [7]; 10 µM unless noted 11.7% | [8]; 10 µM unless noted 113% | [9]; 10 µM unless noted 56.8% | [10]; 10 µM unless noted 100%

N/C(=N\c1nc2ccccc2s1)NC(=O)Nc1ccccc1[N+](=O)[O-]
inactive: [1]; 10 µM unless noted 14.3% | [2]; 10 µM unless noted 29.1% | [3]; 10 µM unless noted 39.9% | [4]; 10 µM unless noted 30.1% | [5]; 10 µM unless noted 11.1% | [8]; 10 µM unless noted 16.8% | [9]; 10 µM unless noted 11%
active: [6]; 10 µM unless noted -5.71% | [7]; 10 µM unless noted -50.1% | [10]; 10 µM unless noted -72%

CSc1ccc(OCc2nc3ccccc3n2-c2cccc(NS(C)(=O)=O)c2)cc1
inactive: [1]; 10 µM unless noted 92.3% and 81.1% | [2]; 10 µM unless noted 100% and 88.1% | [3]; 10 µM unless noted 106% and 105% | [4]; 10 µM unless noted 114% and 75.1% | [5]; 10 µM unless noted 114% and 73.3% | [6]; 10 µM unless noted 80.1% and 93.1% | [7]; 10 µM unless noted 105% and 96.7% | [8]; 10 µM unless noted 104% and 87.1% | [9]; 10 µM unless noted 114% and 97.3% | [10]; 10 µM unless noted 120% and 91.4%

NS(=O)(=O)c1cccc(Nc2nc(SCC(=O)c3ccc(F)cc3)nc3ccccc23)c1
inactive: [2]; 10 µM unless noted 15.3% | [3]; 10 µM unless noted 22.9% | [5]; 10 µM unless noted 12.5% | [6]; 10 µM unless noted 29% | [8]; 10 µM unless noted 28.1% | [9]; 10 µM unless noted 26.1% | [10]; 10 µM unless noted 26.4%
active: [1]; 10 µM unless noted 5.36% | [4]; 10 µM unless noted 5.89% | [7]; 10 µM unless noted -0.334%

CS(=O)(=O)Nc1cc(-c2ccc3ncnc(N4CCc5cc(F)c(Cl)cc54)c3c2)cnc1Cl
inactive: [4]; 10 µM unless noted 27.8% | [5]; 10 µM unless noted 12.1% | [7]; 10 µM unless noted 17.7%
active: [1]; 10 µM unless noted 4.88% | [2]; 10 µM unless noted 8.15% | [3]; 10 µM unless noted 8.81% | [6]; 10 µM unless noted -20.7% | [8]; 10 µM unless noted -3.2% | [9]; 10 µM unless noted 4.55% | [10]; 10 µM unless noted -1.45%

Cc1ccc(C(=O)Nc2ccc(-n3ccnc3)c(C(F)(F)F)c2)cc1C#Cc1cnc2cccnn12
inactive: [1]; 10 µM unless noted 13.3% | [3]; 10 µM unless noted 44.5% | [5]; 10 µM unless noted 18.8% | [8]; 10 µM unless noted 28.8% | [9]; 10 µM unless noted 14% | [10]; 10 µM unless noted 22.5%
active: [2]; 10 µM unless noted -52.4% | [4]; 10 µM unless noted -20.3% | [6]; 10 µM unless noted -14.1% | [7]; 10 µM unless noted -20%

Cc1ccc(NC(=O)N/N=C/c2c[nH]c3ccccc23)c(C)c1
active: [5]; 10 µM unless noted 5.78% | [7]; 10 µM unless noted -36.8% | [9]; 10 µM unless noted -18.4% | [10]; 10 µM unless noted -51.5%
inactive: [1]; 10 µM unless noted 12.6% | [2]; 10 µM unless noted 12.6% | [3]; 10 µM unless noted 42% | [4]; 10 µM unless noted 34.4% | [6]; 10 µM unless noted 16.3% | [8]; 10 µM unless noted 14.9%

O=C(c1cc2cc(OCCCN3CCC3)ccc2[nH]1)N1C[C@@H](CCl)c2c1cc(OCc1ccccc1)c1ccccc21
active: [1]; 10 µM unless noted -73.4% | [2]; 10 µM unless noted -4.57% | [3]; 10 µM unless noted -23.5% | [4]; 10 µM unless noted -44% | [5]; 10 µM unless noted -60.1% | [6]; 10 µM unless noted -18.7% | [7]; 10 µM unless noted -70.1% | [8]; 10 µM unless noted -18.5% | [9]; 10 µM unless noted -86.1% | [10]; 10 µM unless noted -84.5%

N/C(=N\c1nc2ccccc2s1)NC(=O)Nc1ccccc1F
inactive: [1]; 10 µM unless noted 19.9% | [2]; 10 µM unless noted 46.2% | [3]; 10 µM unless noted 54.5% | [5]; 10 µM unless noted 30.2% | [6]; 10 µM unless noted 19.3% | [8]; 10 µM unless noted 47.5% | [9]; 10 µM unless noted 17.7%
active: [4]; 10 µM unless noted 0.224% | [7]; 10 µM unless noted -45.5% | [10]; 10 µM unless noted -33%

NS(=O)(=O)c1ccc(Nc2nc(N/N=C/c3cc(Br)c(O)c(Br)c3)nc(Nc3ccccc3)n2)cc1
active: [6]; 10 µM unless noted -4.41%
inactive: [1]; 10 µM unless noted 27.7% | [2]; 10 µM unless noted 54.7% | [3]; 10 µM unless noted 37.6% | [4]; 10 µM unless noted 27% | [5]; 10 µM unless noted 99.8% | [7]; 10 µM unless noted 49.4% | [8]; 10 µM unless noted 97.6% | [9]; 10 µM unless noted 25.1% | [10]; 10 µM unless noted 88%

CC/C(=C(/c1ccc(O)cc1)c1ccc(OCCN(C)C(=O)COCCOCCNC(=O)c2ccc3c(c2)CN([C@@H]2CCC(=O)NC2=O)C3=O)cc1)c1ccccc1
inactive: [1]; 1 µM 99% | [1]; 10 µM 97% | [2]; 1 µM 89.4% | [2]; 10 µM 65.4% | [3]; 1 µM 101% | [3]; 10 µM 85.2% | [4]; 1 µM 93.4% | [4]; 10 µM 81% | [5]; 1 µM 111% | [5]; 10 µM 114% | [6]; 1 µM 26.9% | [6]; 10 µM 18.2% | [7]; 1 µM 91.7% | [7]; 10 µM 90% | [8]; 1 µM 89.4% | [8]; 10 µM 85.3% | [9]; 1 µM 94% | [9]; 10 µM 96.7% | [10]; 1 µM 91.3% | [10]; 10 µM 79.3%

CC/C(=C(\c1ccc(O)cc1)c1ccc(OCCNC)cc1)c1ccccc1
inactive: [1]; 1 µM 98.9% | [1]; 10 µM 96.5% | [2]; 1 µM 85.9% | [2]; 10 µM 74.7% | [3]; 1 µM 100% | [3]; 10 µM 102% | [4]; 1 µM 97.8% | [4]; 10 µM 96.8% | [5]; 1 µM 118% | [5]; 10 µM 69.2% | [6]; 1 µM 80.2% | [6]; 10 µM 65.1% | [7]; 1 µM 87.9% | [7]; 10 µM 93% | [8]; 1 µM 93.9% | [8]; 10 µM 88.2% | [9]; 1 µM 89.7% | [9]; 10 µM 76.7% | [10]; 1 µM 116% | [10]; 10 µM 91%

CN(C)c1nc(NCCNS(=O)(=O)c2ccc(C(=O)/C=C/c3ccc(Cl)cc3)cc2)nc(N2CCOCC2)n1
active: [1]; 10 µM unless noted 9.4% | [9]; 10 µM unless noted -41.6%
inactive: [2]; 10 µM unless noted 74.9% | [3]; 10 µM unless noted 81.2% | [4]; 10 µM unless noted 74.8% | [5]; 10 µM unless noted 50.7% | [6]; 10 µM unless noted 67.9% | [7]; 10 µM unless noted 25% | [8]; 10 µM unless noted 12% | [10]; 10 µM unless noted 21.1%

COc1ccc(Nc2ncnc3sc4c(c23)CCN(Cc2ccccc2)C4)cc1
inactive: [1]; 10 µM unless noted 91.8% | [2]; 10 µM unless noted 84.3% | [3]; 10 µM unless noted 93.7% | [4]; 10 µM unless noted 81.9% | [5]; 10 µM unless noted 71% | [6]; 10 µM unless noted 85.7% | [7]; 10 µM unless noted 63.2% | [8]; 10 µM unless noted 77.3% | [9]; 10 µM unless noted 76.4% | [10]; 10 µM unless noted 106%

CC/C(=C(/c1ccc(O)cc1)c1ccc(OCCN(C)C(=O)COCCOCCNC(=O)Cc2ccc3c(c2)CN([C@@H]2CCC(=O)NC2=O)C3=O)cc1)c1ccccc1
inactive: [1]; 1 µM 101% | [1]; 10 µM 97.4% | [2]; 1 µM 93.8% | [2]; 10 µM 39.9% | [3]; 1 µM 93.9% | [3]; 10 µM 64.1% | [4]; 1 µM 91.6% | [4]; 10 µM 38.8% | [5]; 1 µM 125% | [5]; 10 µM 110% | [6]; 1 µM 15.5% | [6]; 10 µM 12.7% | [7]; 1 µM 93.6% | [7]; 10 µM 88.1% | [8]; 1 µM 102% | [8]; 10 µM 88.1% | [9]; 1 µM 96% | [9]; 10 µM 80.7% | [10]; 1 µM 96.4% | [10]; 10 µM 31.2%

Cc1ccccc1Nc1nnc(-c2c[nH]c3ccccc23)o1
active: [7]; 10 µM unless noted -23.2% | [10]; 10 µM unless noted -32.7%
inactive: [1]; 10 µM unless noted 28.1% | [2]; 10 µM unless noted 43.9% | [3]; 10 µM unless noted 38.2% | [4]; 10 µM unless noted 24.8% | [5]; 10 µM unless noted 20.1% | [6]; 10 µM unless noted 29.1% | [8]; 10 µM unless noted 40.3% | [9]; 10 µM unless noted 40%

O=C(CSc1nnc(-c2ccc(-c3nc4ccc(Cl)cc4[nH]3)cc2)o1)Nc1ccccc1
inactive: [3]; 10 µM unless noted 37.6% | [10]; 10 µM unless noted 75.9%
active: [1]; 10 µM unless noted -41.5% | [2]; 10 µM unless noted -23.7% | [4]; 10 µM unless noted -27.1% | [5]; 10 µM unless noted -48.7% | [6]; 10 µM unless noted 2.36% | [7]; 10 µM unless noted -3.89% | [8]; 10 µM unless noted -31.9% | [9]; 10 µM unless noted -59%
